Assay results from PubChem BioAssay (Tox21).
Results filed as inconclusive are left out. The source made the active and inactive calls. Calls follow the shape of the dose curve; as a rule, active = well fitted curve in the direction sought with a large enough effect in the repeat runs; inconclusive = weak or mixed curves; inactive = no such curve, though single readings can be large; an effect the other way counts as inactive or inconclusive.

Columns and labels:
[1] = qHTS RealTime-Glo MT Cell Viability Assay in HEK293 cells - 16 hour (AID 1224872); also: top concentration of the series differs between compounds; nearly all actives have a fitted effect of over 50% in size
Method in brief: (§1)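 Viability tracked continuously by luminescence as live cells reduce a prosubstrate for NanoLuc; HEK293 cells preincubated 5 h, compound-treated at 37 C, and read at 0, 8, 16, 24, 32 and 40 h.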

[2] = qHTS RealTime-Glo MT Cell Viability Assay in HepG2 cells - 8 hour (AID 1224873); also: nearly all actives have a fitted effect of over 55% in size
Method in brief: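 HepG2 cells (600/well) mixed with RealTime-Glo MT reagent, settled 5 h at 37 C/5% CO2 before compound addition. Nonlytic NanoLuc luminescence from viable-cell prosubstrate reduction read repeatedly during 40 h treatment at 37 C.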

[3] = qHTS RealTime-Glo MT Cell Viability Assay in HEK293 cells - 40 hour (AID 1224874); settings: RealTime-Glo luminescence; max response: stronger effect = lower value; also: nearly all actives have a fitted effect of over 50% in size
Method in brief: (§2)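 Cells were seeded together with NanoLuc luciferase and a prosubstrate that viable cells reduce to a luciferase substrate. After a 5 h incubation at 37 C/5% CO2, compounds were added and luminescence was measured repeatedly during 40 h of treatment.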

[4] = A CellTox Green Cytotoxicity Assay to monitor cytotoxicity in HEK293 cells - 24 hour (AID 1224875); also: series mostly up to about 77 µM; nearly all actives have a fitted effect of over 45% in size
Method in brief: (§3)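 Nonlytic real-time cytotoxicity: HEK293 + CellTox Green reagent plated, 5 h preincubation, pintool compound addition (23 nL in DMSO), 37 C for 40 h, fluorescence measured at successive time points.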

[5] = A CellTox Green Cytotoxicity Assay to monitor cytotoxicity in HepG2 cells - 16 hour (AID 1224876); also: nearly all actives have a fitted effect of over 45% in size
Method in brief: (§4)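 Read-out is fluorescence of a cyanine dye excluded from live cells that stains DNA of dead HepG2 cells, with signal proportional to cytotoxicity. Plates were read at 0, 8, 16, 24, 32 and 40 h after compound addition.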

[6] = qHTS RealTime-Glo MT Cell Viability Assay in HepG2 cells - 32 hour (AID 1224877); also: nearly all actives have a fitted effect of over 55% in size
Method in brief: (§5)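 Viability was tracked continuously by NanoLuc luminescence from prosubstrate reduced by living HepG2 cells, at successive time points over 40 h of compound exposure. Cells with reagent were preincubated 5 h at 37 °C before compound addition.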

[7] = A CellTox Green Cytotoxicity Assay to monitor cytotoxicity in HepG2 cells - 24 hour (AID 1224878); also: nearly all actives have a fitted effect of over 45% in size
Method in brief: as §4

[8] = A CellTox Green Cytotoxicity Assay to monitor cytotoxicity in HepG2 cells - 40 hour (AID 1224879); also: nearly all actives have a fitted effect of over 40% in size
Method in brief: as §4

[9] = qHTS RealTime-Glo MT Cell Viability Assay in HEK293 cells - 0 hour (AID 1224880); also: top concentration of the series differs between compounds; nearly all actives have a fitted effect of over 45% in size
Method in brief: as §2

[10] = A CellTox Green Cytotoxicity Assay to monitor cytotoxicity in HEK293 cells - 32 hour (AID 1224881); also: nearly all actives have a fitted effect of over 40% in size
Method in brief: as §3

[11] = A CellTox Green Cytotoxicity Assay to monitor cytotoxicity in HepG2 cells - 0 hour (AID 1224882); also: nearly all actives have a fitted effect of over 35% in size
Method in brief: as §4

[12] = A CellTox Green Cytotoxicity Assay to monitor cytotoxicity in HepG2 cells - 32 hour (AID 1224883); also: nearly all actives have a fitted effect of over 50% in size
Method in brief: as §4

[13] = A CellTox Green Cytotoxicity Assay to monitor cytotoxicity in HEK293 cells - 8 hour (AID 1224884); also: nearly all actives have a fitted effect of over 35% in size
Method in brief: as §3

[14] = qHTS RealTime-Glo MT Cell Viability Assay in HepG2 cells - 16 hour (AID 1224885); also: nearly all actives have a fitted effect of over 50% in size
Method in brief: as §5

[15] = qHTS RealTime-Glo MT Cell Viability Assay in HEK293 cells - 24 hour (AID 1224886)
Method in brief: as §1

[16] = qHTS RealTime-Glo MT Cell Viability Assay in HEK293 cells - 8 hour (AID 1224887)
Method in brief: as §2

[17] = A CellTox Green Cytotoxicity Assay to monitor cytotoxicity in HEK293 cells - 16 hour (AID 1224888); also: nearly all actives have a fitted effect of over 35% in size
Method in brief: as §3

[18] = A CellTox Green Cytotoxicity Assay to monitor cytotoxicity in HepG2 cells - 8 hour (AID 1224890); also: nearly all actives have a fitted effect of over 45% in size
Method in brief: as §4

[19] = qHTS RealTime-Glo MT Cell Viability Assay in HepG2 cells - 0 hour (AID 1224889); also: nearly all actives have a fitted effect of over 50% in size
Method in brief: as §5
% is scaled to controls: 0 for no effect and ±100 for the full control effect.

CCc1nnc(NS(=O)(=O)c2ccc(N)cc2)s1
inactive: Potency [1] | outcome [2] | max response [3] 6.63% | Potency [4] | Potency [5] | Potency [6] | Potency [7] | Potency [8] | outcome [9] | Potency [10] | Potency [11] | Potency [12] | Potency [13] | outcome [14] | Potency [15] | Potency [16] | Potency [17] | Potency [18]

CCCCCCCCCC#N
inactive: Potency [1] | outcome [2] | max response [3] 0.388% | Potency [4] | Potency [5] | Potency [6] | Potency [7] | Potency [8] | outcome [9] | Potency [10] | Potency [12] | Potency [13] | outcome [14] | Potency [15] | Potency [16] | Potency [17] | Potency [19] | Potency [18]

FC(F)(F)c1ccccc1
inactive: Potency [1] | outcome [2] | max response [3] 11.8% | Potency [4] | Potency [5] | Potency [6] | Potency [7] | Potency [8] | outcome [9] | Potency [10] | Potency [11] | Potency [12] | Potency [13] | outcome [14] | Potency [15] | Potency [16] | Potency [17] | Potency [19] | Potency [18]
